In the library only some 21% were active in any assay of this set; here they are far more common.
CYP2C19 act – cytochrome P450 2C19 (human) activation; 96,000 tested, under 10 active; activation factor at 5 µM; P33261; recombinant CYP2C19, luciferin-H EGE luminescence; stronger effect = higher value; 0 = fully inhibited enzyme, 1 = untreated enzyme;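 active = activation factor of at least 2 at 5 µM in the primary screen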;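 also: 0 = wells with 2.5 mM tranylcypromine and 1 = vehicle-only wells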
CYP2C19 inhib – inhibitors of human CYP2C19; CYP2C19 Supersomes, luciferin-H EGE luminescence, 30 min; inhibition, % at 5 µM; actives 21% (n = 96,000); P33261; AID 778;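 active = CYP2C19 inhibition above a set limit at 5 µM in the primary screen, cut at about 50% in these data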;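 also: plate controls were negative control wells for no effect and 2.5 mM tranylcypromine positive control for full effect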
MRP1 act – activates MRP-1; H69AR cells + doxorubicin, viability rescue, CellTiter-Glo; AID 799; viability increase, % at 10 µM; actives 0.61% (n = 140,000);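 active = viability gain under doxorubicin at or above a set limit, the compound median plus 3 SD, cut at about 4.7% in these data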;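 also: MRP-1 overexpressing cells given doxorubicin 25 µM after compound pretreatment; 18-22 h compound pretreatment then 72 h with doxorubicin before readout; 0% = doxorubicin-only wells and 100% = vehicle-treated cells without doxorubicin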
CYP2C9 activ – CYP2C9 (human) activation; AID 1024; recombinant CYP2C9, luciferin-H conversion, luminescence; stronger effect = higher value; factor 1 = untreated enzyme, 0 = blocked; P11712; activation factor at 5 µM; actives 1.4% (n = 96,000);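 active = activation factor of 2 or more for CYP2C9 at a 5 µM dose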;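 also: 0 = sulfaphenazole-blocked wells and 1 = vehicle-only wells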
Target sequence (P11712 whole entry, looked up): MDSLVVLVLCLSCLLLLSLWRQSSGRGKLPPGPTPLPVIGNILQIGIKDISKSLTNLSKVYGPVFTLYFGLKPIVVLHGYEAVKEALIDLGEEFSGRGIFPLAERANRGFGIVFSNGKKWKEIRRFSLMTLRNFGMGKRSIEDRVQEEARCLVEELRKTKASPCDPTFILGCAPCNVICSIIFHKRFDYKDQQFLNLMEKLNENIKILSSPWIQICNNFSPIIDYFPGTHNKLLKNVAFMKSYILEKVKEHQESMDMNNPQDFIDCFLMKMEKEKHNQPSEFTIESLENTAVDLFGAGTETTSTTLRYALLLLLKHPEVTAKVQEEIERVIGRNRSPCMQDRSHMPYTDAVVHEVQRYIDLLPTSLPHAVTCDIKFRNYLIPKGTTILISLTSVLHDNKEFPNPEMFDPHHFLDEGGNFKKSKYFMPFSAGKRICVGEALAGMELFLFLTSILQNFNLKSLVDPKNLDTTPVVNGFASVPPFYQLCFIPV
MRP resist rev – MRP-mediated drug resistance reversal; H69AR cells + 2 uM doxorubicin, CellTiter-Glo, 72 h; differential viability (reversal), % at 10 µM; actives 0.04% (n = 85,000);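 active = viability drop by adding the cancer drug above about 55%, with treated viability meeting a 40% cutoff, limit read from the data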;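 also: viability without doxorubicin minus viability with 2 µM doxorubicin for each compound; larger differential means the compound sensitizes cells more to doxorubicin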
CYP2C9 inhib – blocks human cytochrome P450 2C9. AID 777. CYP2C9 Supersomes, luciferin-H conversion, luminescence. inhibition, % at 5 µM. actives 20% (n = 96,000);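 active = blocking of liver enzyme CYP2C9 beyond about 50% at 5 µM, limit read from the data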
Active calls of the source: *.

For O=C(NCCCn1ccnc1)c1nn2c(C(F)(F)F)cc(-c3ccc(Br)cc3)nc2c1Cl the results were MRP1 act -1.5.
O=C(CCC(=O)N1CCc2ccccc21)Nc1ccccc1 was read as CYP2C19 act 0.1, CYP2C19 inhib 92.5*, MRP1 act -1.4, CYP2C9 activ 0.6, MRP resist rev -6.2 and CYP2C9 inhib 36.9.
For CC(=O)Nc1cc(NC(C)=O)cc(C(=O)NC(C)(C)C)c1 the results were CYP2C19 act 1, CYP2C19 inhib 1.2, MRP1 act -1.0, CYP2C9 activ 0.9, MRP resist rev 6.9 and CYP2C9 inhib 10.4.
Screening COCCSc1ccccc1C(=O)Nc1cc(C)on1 returned CYP2C19 act 0.9, CYP2C19 inhib 5.0, MRP1 act -0.8, CYP2C9 activ 1, MRP resist rev -1.3 and CYP2C9 inhib 4.7.
`Cc1ccc(-n2c(SCc3cn4ccsc4n3)nc3ccccc3c2=O)cc1` gave CYP2C19 act 0.8, CYP2C19 inhib 19.3, MRP1 act -0.8, CYP2C9 activ 0.7, MRP resist rev -10.3 and CYP2C9 inhib 33.4.
Screening Cc1cc(NC(=O)CCC(=O)N(Cc2cccs2)C(C(=O)NC2CCCC2)c2ccncc2)no1 (stereo not drawn) returned CYP2C19 act 0.3, CYP2C19 inhib 68.6*, MRP1 act -1.6, CYP2C9 activ 0.2, MRP resist rev -0.5 and CYP2C9 inhib 84.5*.
`CCCn1c(-c2cccs2)nc2ccccc21` gave CYP2C19 act 0.7, CYP2C19 inhib 29.6, MRP1 act -1.3, CYP2C9 activ 1 and CYP2C9 inhib 2.6.
For O=C(Oc1cccc2cccnc12)c1ccco1 the results were MRP1 act -8.1 and MRP resist rev -66.6.
COc1ccc(C2N(c3ccc(OC)cc3)C(=O)C3CCCN32)cc1 (stereo not drawn) was read as CYP2C19 act 0.9, CYP2C19 inhib 9.9, MRP1 act -1.2, CYP2C9 activ 0.6, MRP resist rev 4.8 and CYP2C9 inhib 40.0.
For Cc1ccc(Nc2nc(CSc3nnnn3-c3ccccc3)cs2)cc1 the results were CYP2C19 act 0.6, CYP2C19 inhib 35.3, MRP1 act 1.5, CYP2C9 activ 1.7, MRP resist rev 13.6 and CYP2C9 inhib -68.1.
O=C(CCN1C(=O)COc2ccccc21)NCCC1=CCCCC1 was read as CYP2C19 act 0.4, CYP2C19 inhib 62.6*, MRP1 act -0.2, CYP2C9 activ 0.9, MRP resist rev 11.2 and CYP2C9 inhib 9.2.
Screening Cc1nn(C(C)C(=O)Nc2ccc(Cl)cn2)c(C)c1[N+](=O)[O-] (stereo not drawn) returned CYP2C19 act 0.3, CYP2C19 inhib 73.8*, MRP1 act -2.5, CYP2C9 activ 0.8 and CYP2C9 inhib 22.5.
Nc1nc(CN2CCN(c3ccccn3)CC2)nc(Nc2ccc(Cl)cc2)n1 was read as CYP2C19 act 0.5, CYP2C19 inhib 46.3, MRP1 act -0.1, CYP2C9 activ 0.3, MRP resist rev -0.8 and CYP2C9 inhib 68.5*.
`c1ccc(-c2cn3nc(-c4ccccc4)sc3n2)cc1` gave MRP resist rev -9.2.
Cc1ccc(SCC(=O)Nc2ccc(-c3nc4ccccc4[nH]3)cc2)cc1 was read as MRP1 act -1.6.
For CCn1c2ccccc2c2cc(/C(C)=N/O)ccc21 the results were CYP2C19 act 0.8, CYP2C19 inhib 21.5, MRP1 act 1.3, CYP2C9 activ 0.5 and CYP2C9 inhib 49.5.
CCN1C(=O)C2(C(C#N)=C(N)Oc3c2c(C)nn3-c2ccccc2)c2ccccc21 (stereo not drawn) was read as CYP2C19 act 0.4, CYP2C19 inhib 60.7*, MRP1 act -1.3, CYP2C9 activ 0.2, MRP resist rev -5.8 and CYP2C9 inhib 79.4*.
`CCn1ncc(/C=N/N=C2\CCC3C4CCc5cc(O)ccc5C4CCC23C)c1C` (stereo not drawn) gave CYP2C19 act 0.5, CYP2C19 inhib 47.9, MRP1 act -1.5, CYP2C9 activ 0.2 and CYP2C9 inhib 80.5*.
For CC1(C)CC2(CC(C)(C)NC(=O)N2)NC(=O)N1 the results were CYP2C19 act 1.1, CYP2C19 inhib -5.6, MRP1 act 0.1, CYP2C9 activ 1, MRP resist rev -2.6 and CYP2C9 inhib -3.5.
`COc1ccc2oc(=O)c(C(=O)Oc3ccc(NC(C)=O)cc3)cc2c1` gave CYP2C19 act 0.9, CYP2C19 inhib 9.2, MRP1 act -1.1, CYP2C9 activ 0.9 and CYP2C9 inhib 8.4.
Screening COc1ccc2c(c1)C(=O)CC(c1ccccc1F)O2 (stereo not drawn) returned CYP2C19 act 0.1, CYP2C19 inhib 86.8*, MRP1 act -4.8, CYP2C9 activ 1.1, MRP resist rev -5.4 and CYP2C9 inhib -13.1.
For CCCSc1nnc2nc3c(nn12)c1ccccc1n3C the results were CYP2C19 act 1, CYP2C19 inhib -2.6, MRP1 act -4.1, CYP2C9 activ 1, MRP resist rev -34.5 and CYP2C9 inhib 1.5.
For O=C(O)C1C2C=CC(C2)C1C(=O)Nc1ccc(C(=O)N2CCCCC2)cc1 (stereo not drawn) the results were CYP2C19 act 0.9, CYP2C19 inhib 14.9, MRP1 act -1.8, CYP2C9 activ 0.9, MRP resist rev 14.5 and CYP2C9 inhib 5.2.
COc1cc(/C=C/C(=O)NNc2c(F)c(F)cc(F)c2F)ccc1OC(F)F was read as CYP2C19 act 0.3, CYP2C19 inhib 72.8*, MRP1 act -0.7, CYP2C9 activ 0.9, MRP resist rev -0.8 and CYP2C9 inhib 8.2.
For COc1cc2c(cc1NC(=O)COC(=O)Cn1cnc3ccccc31)oc1ccccc12 the results were CYP2C19 act 0.6, CYP2C19 inhib 39.9, MRP1 act -1.8, CYP2C9 activ 0.4, MRP resist rev -6.7 and CYP2C9 inhib 60.7*.
For CCCCN1C(=O)C(NC(=O)CC(C)C)(C(F)(F)F)C2=C1CC(C)(C)CC2=O (stereo not drawn) the results were CYP2C19 act 1, CYP2C19 inhib 1.1, MRP1 act -1.3, CYP2C9 activ 1 and CYP2C9 inhib -3.3.
Screening CC(=O)Cc1nsc(Nc2ccccc2)n1 returned CYP2C19 act 0.2, CYP2C19 inhib 77.3*, MRP1 act 0.5, CYP2C9 activ 0.8, MRP resist rev -1.9 and CYP2C9 inhib 18.3.
`O=C(Nc1cc(C(F)(F)F)ccc1N1CCCC1)c1cccnc1` gave CYP2C19 act 0.6, CYP2C19 inhib 43.3, MRP1 act -1.5, CYP2C9 activ 0.6, MRP resist rev 7.5 and CYP2C9 inhib 43.0.
Screening Cc1c(C(=O)NCCc2ccc3c(c2)OCCO3)oc2ccccc12 returned CYP2C19 act 0.1, CYP2C19 inhib 85.8*, MRP1 act 0.2, CYP2C9 activ 0.2 and CYP2C9 inhib 81.6*.
`CN(C)c1ccc(C(=O)c2ccc(N(C)C)c(N)c2)cc1N` gave CYP2C19 act 0.2, CYP2C19 inhib 80.8*, MRP1 act -0.8, CYP2C9 activ 1.5, MRP resist rev -24.0 and CYP2C9 inhib -50.8.
Cc1ccc(N/C(CSC(N)=O)=N\S(=O)(=O)c2ccc(C)cc2)cc1 was read as CYP2C19 act 0.8, CYP2C19 inhib 17.1, MRP1 act -0.2, CYP2C9 activ 1.9, MRP resist rev -10.0 and CYP2C9 inhib -88.1.
CCCCNC(=O)COC(=O)c1ccc(Cl)c(S(=O)(=O)N2CCCC2)c1 was read as CYP2C19 act 0.3, CYP2C19 inhib 73.6*, MRP1 act 0.0, CYP2C9 activ 0.8 and CYP2C9 inhib 24.6.
For CCOC(=O)C1CCCN(C(=O)c2cc3nc(-c4ccc5c(c4)OCO5)cc(C(F)(F)F)n3n2)C1 (stereo not drawn) the results were CYP2C19 act 0.5, CYP2C19 inhib 45.1, MRP1 act -1.7, CYP2C9 activ 0.4, MRP resist rev 5.5 and CYP2C9 inhib 55.6*.

Assay outcomes from PubChem BioAssay.
